{"source": "ChEMBL document CHEMBL3433997", "about": "“St. Jude Leishmania screening dataset” (2016)"}
{"target": "Hexose transporter 1 (Plasmodium falciparum) (UniProt O97467)", "test": "ST_JUDE_LEISH: Cytotoxicity at 2uM final concentration against transgenic Leishmania Mexicana promastigotes LmPfHT that are glucose transport deficient and complemented with the Plasmodium falciparum hexose transporter. Activity is measured by DNA content using SYBR green in vitro", "format": "functional", "units": {"inhibition": "%"}}
{"smiles": "CCCCN(C(=O)c1ccccc1Cl)c1nnc(-c2ccccc2C)s1", "inhibition": 0.39}
{"smiles": "O=C(NC1CC1)c1ccc(N2CCCC(COc3ccccc3F)C2)nc1", "note": "(stereo not drawn)", "inhibition": 1.75}
{"smiles": "COc1ccc2ncn(-c3ccc(C(N)=O)c(OCc4ccccc4C(F)(F)F)c3)c2c1", "inhibition": -1.32}
{"smiles": "Cc1ccc(Cn2ncc(N3CCC(N)CC3)c(Cl)c2=O)cc1NC(=O)Nc1ccc(-c2ccccc2)cc1", "inhibition": 12.3}
{"smiles": "COc1cc2ccccc2c(CON2C(=N)N=C(N)NC2(C)C)c1OC", "inhibition": 2.15}
{"smiles": "Cc1cccc2nc(-c3ccc(-c4cccc(NC(=O)NCc5cccc(F)c5)c4)s3)[nH]c12", "inhibition": -0.47}
{"smiles": "COc1ccc2nc3cc(Cl)ccc3c(NCCN3CCN(C)CC3)c2c1", "inhibition": 3.95}
{"smiles": "O=[N+]([O-])c1cccc(S(=O)(=O)N2CCN(CC(O)COc3ccc(-c4ccccc4)cc3)CC2)c1", "note": "(stereo not drawn)", "inhibition": 1.75}
{"smiles": "CC(C)NCc1ccc(-c2ccc(NC(=O)c3ccc(Cl)cc3)cc2)cc1", "inhibition": 16.2}
{"smiles": "CC1CNC(c2cccc(NC(=O)Nc3cccc(C4=NC(C)CN4)c3)c2)=N1", "note": "(stereo not drawn)", "inhibition": 8.33}
{"smiles": "COC(=O)C(=C(C)C)N1C(=O)[C@@H](NC(=O)OCc2ccccc2)[C@H]1SS[C@@H]1[C@H](NC(=O)OCc2ccccc2)C(=O)N1C(C(=O)OC)=C(C)C", "inhibition": -0.42}
{"smiles": "O=C(Nc1cccc(-c2ccc(CN3CCNCC3)cc2)c1)c1cccc(Cl)c1", "inhibition": -1.87}
{"smiles": "Cc1cccc2nc(-c3cccc(-c4cccc(NC(=O)CCc5c[nH]cn5)c4)c3)[nH]c12", "inhibition": 0.27}
{"smiles": "Cc1noc(C)c1-c1cccc(CNCc2cccc(-c3csc(-c4nc5ccccc5[nH]4)c3)c2)c1", "inhibition": 3.22}
{"smiles": "COc1ccc(NS(=O)(=O)c2ccc(C(=O)Nc3ccc(OC(F)(F)F)cc3)cc2)cc1N1CCN(CC2CC2)CC1", "inhibition": 5.3}
{"smiles": "CCCNCc1ccc(-c2ccc(CN(CCOC)C(=O)Cc3cccnc3)cc2)nc1", "inhibition": 1.34}
{"smiles": "Cc1ccc(CNC(=O)c2cc3c(=O)n4ccccc4nc3n(CCCN3CCOCC3)c2=N)cc1", "inhibition": 6.83}
{"smiles": "CC(C)CCn1c(Sc2ccc(C#N)c([N+](=O)[O-])c2)nnc1-c1ccc(N(C)C)cc1", "inhibition": 0.92}
{"smiles": "CN(Cc1ccccc1)C1CCN(c2cc(NC(=O)c3cccc(F)c3)ccn2)CC1", "inhibition": 8.73}
{"smiles": "O=C(Nc1cccc(CN2CCN(C(=O)c3cccs3)CC2)c1)c1cccs1", "inhibition": 2.59}
{"smiles": "COc1ccc2nc(/N=C3\\NC(c4ccccn4)(c4ccccn4)C(=O)N3C)[nH]c2c1", "inhibition": 11.1}
{"smiles": "CC1CN(CC(O)Cn2c3ccc(Br)cc3c3cc(Br)ccc32)CC(C)O1", "note": "(stereo not drawn)", "inhibition": 2.45}
{"smiles": "CCCC(C)Nc1nc(C)cc(N[C@@H](Cc2ccccc2)C(=O)NCc2ccc(C)cc2)n1", "note": "(stereo partly drawn)", "inhibition": 9.09}
{"smiles": "COc1cc(C=CC(=O)N2CCN(Cc3cccc(C)c3)CC2)ccc1OCc1c(C)noc1C", "inhibition": 6.88}
{"smiles": "O=C(Nc1ccc(OC2CCN(Cc3ccc(F)cc3)CC2)cc1)c1cccs1", "inhibition": 0.37}
{"smiles": "CCCOc1ccc(C(F)(F)F)cc1NC(=O)c1nc2nc(C)cc(C)n2n1", "inhibition": 5.05}
{"smiles": "Cc1ccc(NS(=O)(=O)c2ccc(C(C)N3CCC(N4CCCCC4)CC3)cc2)cc1C", "note": "(stereo not drawn)", "inhibition": -0.86}
{"smiles": "CCCCCCNC(=O)C1Cc2c([nH]c3ccc(Br)cc23)C2(CCN(CCc3ccccc3)CC2)N1", "note": "(stereo not drawn)", "inhibition": 10.8}
{"smiles": "CN(c1ccc(NC(=O)c2ccc(F)cc2)cc1)C1CCN(Cc2cccc(F)c2)C1", "note": "(stereo not drawn)", "inhibition": -0.15}
{"smiles": "COc1ccc(-c2nonc2NC(=O)c2cccc(Cl)c2)cc1OC", "inhibition": 1.03}
{"smiles": "O=C(NCc1cccc(F)c1)Nc1cccc(-c2ccc(-c3nc4cc(C(F)(F)F)ccc4[nH]3)cc2)c1", "inhibition": 1.57}
{"smiles": "N#Cc1ccc(N/C(=N\\c2cccc(Cl)c2Cl)NC2Cc3ccccc3C2)c(O)c1", "inhibition": 2.84}
{"smiles": "COc1ccc2ccc(F)c(CC(=O)N3CCOC(CNCc4cccc(-c5ccsc5)n4)C3)c2n1", "note": "(stereo not drawn)", "inhibition": 6.66}
{"smiles": "Cc1noc(C)c1-c1cccc(CNCc2cccc(-c3cccc(-c4nc5cc(F)ccc5[nH]4)c3)c2)c1", "inhibition": 5}
{"smiles": "CN1CCC(N(Cc2ccc(-c3cnc(NCc4ccccc4)nc3)cc2)S(=O)(=O)c2ccccc2)CC1", "inhibition": 12.1}
{"smiles": "COc1ccc(NC(=O)/C=C/c2ccc(-c3ccc(-c4noc(C)n4)cc3)cc2)cc1OCCN(C)C", "inhibition": 2.25}
{"smiles": "O=C(Nc1cccc(C(F)(F)F)c1)c1cccc(S(=O)(=O)NCC2CCCN2CC2CCCCC2)c1", "note": "(stereo not drawn)", "inhibition": 3.21}
{"smiles": "O=C(Nc1ccc2c(c1)CCC2)c1cnc(N2CCN(c3ccncc3)CC2)c(Cl)c1", "inhibition": 63.6}
{"smiles": "COc1ccc2nc3cc(Cl)ccc3c(NCCO)c2c1", "inhibition": -1.06}
{"target": "Glucose transporter (Leishmania mexicana) (UniProt O61059)", "test": "ST_JUDE_LEISH: Cytotoxicity at 2uM final concentration against transgenic Leishmania Mexicana promastigotes LmGT2 that are glucose transport deficient and complemented with the L. Mexicana glucose transporter 2. Activity is measured by DNA content using SYBR green in vitro", "format": "functional", "units": {"inhibition": "%"}}
{"smiles": "CCCCN(C(=O)c1ccccc1Cl)c1nnc(-c2ccccc2C)s1", "inhibition": 0.03}
{"smiles": "O=C(NC1CC1)c1ccc(N2CCCC(COc3ccccc3F)C2)nc1", "note": "(stereo not drawn)", "inhibition": 2.62}
{"smiles": "COc1ccc2ncn(-c3ccc(C(N)=O)c(OCc4ccccc4C(F)(F)F)c3)c2c1", "inhibition": -3.42}
{"smiles": "Cc1ccc(Cn2ncc(N3CCC(N)CC3)c(Cl)c2=O)cc1NC(=O)Nc1ccc(-c2ccccc2)cc1", "inhibition": 11.9}
{"smiles": "COc1cc2ccccc2c(CON2C(=N)N=C(N)NC2(C)C)c1OC", "inhibition": 1.62}
{"smiles": "Cc1cccc2nc(-c3ccc(-c4cccc(NC(=O)NCc5cccc(F)c5)c4)s3)[nH]c12", "inhibition": -1.14}
{"smiles": "COc1ccc2nc3cc(Cl)ccc3c(NCCN3CCN(C)CC3)c2c1", "inhibition": 3.79}
{"smiles": "O=[N+]([O-])c1cccc(S(=O)(=O)N2CCN(CC(O)COc3ccc(-c4ccccc4)cc3)CC2)c1", "note": "(stereo not drawn)", "inhibition": 4.46}
{"smiles": "CC(C)NCc1ccc(-c2ccc(NC(=O)c3ccc(Cl)cc3)cc2)cc1", "inhibition": 16.1}
{"smiles": "CC1CNC(c2cccc(NC(=O)Nc3cccc(C4=NC(C)CN4)c3)c2)=N1", "note": "(stereo not drawn)", "inhibition": 6.15}
{"smiles": "COC(=O)C(=C(C)C)N1C(=O)[C@@H](NC(=O)OCc2ccccc2)[C@H]1SS[C@@H]1[C@H](NC(=O)OCc2ccccc2)C(=O)N1C(C(=O)OC)=C(C)C", "inhibition": -1.05}
{"smiles": "O=C(Nc1cccc(-c2ccc(CN3CCNCC3)cc2)c1)c1cccc(Cl)c1", "inhibition": -2.68}
{"smiles": "Cc1cccc2nc(-c3cccc(-c4cccc(NC(=O)CCc5c[nH]cn5)c4)c3)[nH]c12", "inhibition": 1.56}
{"smiles": "Cc1noc(C)c1-c1cccc(CNCc2cccc(-c3csc(-c4nc5ccccc5[nH]4)c3)c2)c1", "inhibition": 1.31}
{"smiles": "COc1ccc(NS(=O)(=O)c2ccc(C(=O)Nc3ccc(OC(F)(F)F)cc3)cc2)cc1N1CCN(CC2CC2)CC1", "inhibition": 4.14}
{"smiles": "CCCNCc1ccc(-c2ccc(CN(CCOC)C(=O)Cc3cccnc3)cc2)nc1", "inhibition": 3.67}
{"smiles": "Cc1ccc(CNC(=O)c2cc3c(=O)n4ccccc4nc3n(CCCN3CCOCC3)c2=N)cc1", "inhibition": 7.61}
{"smiles": "CC(C)CCn1c(Sc2ccc(C#N)c([N+](=O)[O-])c2)nnc1-c1ccc(N(C)C)cc1", "inhibition": 0.35}
{"smiles": "CN(Cc1ccccc1)C1CCN(c2cc(NC(=O)c3cccc(F)c3)ccn2)CC1", "inhibition": 6.54}
{"smiles": "O=C(Nc1cccc(CN2CCN(C(=O)c3cccs3)CC2)c1)c1cccs1", "inhibition": 2.26}
{"smiles": "COc1ccc2nc(/N=C3\\NC(c4ccccn4)(c4ccccn4)C(=O)N3C)[nH]c2c1", "inhibition": 9.86}
{"smiles": "CC1CN(CC(O)Cn2c3ccc(Br)cc3c3cc(Br)ccc32)CC(C)O1", "note": "(stereo not drawn)", "inhibition": 3.29}
{"smiles": "CCCC(C)Nc1nc(C)cc(N[C@@H](Cc2ccccc2)C(=O)NCc2ccc(C)cc2)n1", "note": "(stereo partly drawn)", "inhibition": 4.86}
{"smiles": "COc1cc(C=CC(=O)N2CCN(Cc3cccc(C)c3)CC2)ccc1OCc1c(C)noc1C", "inhibition": 6.13}
{"smiles": "O=C(Nc1ccc(OC2CCN(Cc3ccc(F)cc3)CC2)cc1)c1cccs1", "inhibition": -2.79}
{"smiles": "CCCOc1ccc(C(F)(F)F)cc1NC(=O)c1nc2nc(C)cc(C)n2n1", "inhibition": 1.31}
{"smiles": "Cc1ccc(NS(=O)(=O)c2ccc(C(C)N3CCC(N4CCCCC4)CC3)cc2)cc1C", "note": "(stereo not drawn)", "inhibition": 0.73}
{"smiles": "CCCCCCNC(=O)C1Cc2c([nH]c3ccc(Br)cc23)C2(CCN(CCc3ccccc3)CC2)N1", "note": "(stereo not drawn)", "inhibition": 9.91}
{"smiles": "CN(c1ccc(NC(=O)c2ccc(F)cc2)cc1)C1CCN(Cc2cccc(F)c2)C1", "note": "(stereo not drawn)", "inhibition": 3.04}
{"smiles": "COc1ccc(-c2nonc2NC(=O)c2cccc(Cl)c2)cc1OC", "inhibition": 1.34}
{"smiles": "O=C(NCc1cccc(F)c1)Nc1cccc(-c2ccc(-c3nc4cc(C(F)(F)F)ccc4[nH]3)cc2)c1", "inhibition": 0.07}
{"smiles": "N#Cc1ccc(N/C(=N\\c2cccc(Cl)c2Cl)NC2Cc3ccccc3C2)c(O)c1", "inhibition": 3.97}
{"smiles": "COc1ccc2ccc(F)c(CC(=O)N3CCOC(CNCc4cccc(-c5ccsc5)n4)C3)c2n1", "note": "(stereo not drawn)", "inhibition": 4.23}
{"smiles": "Cc1noc(C)c1-c1cccc(CNCc2cccc(-c3cccc(-c4nc5cc(F)ccc5[nH]4)c3)c2)c1", "inhibition": 0.55}
{"smiles": "CN1CCC(N(Cc2ccc(-c3cnc(NCc4ccccc4)nc3)cc2)S(=O)(=O)c2ccccc2)CC1", "inhibition": 3.05}
{"smiles": "COc1ccc(NC(=O)/C=C/c2ccc(-c3ccc(-c4noc(C)n4)cc3)cc2)cc1OCCN(C)C", "inhibition": 0.27}
{"smiles": "O=C(Nc1cccc(C(F)(F)F)c1)c1cccc(S(=O)(=O)NCC2CCCN2CC2CCCCC2)c1", "note": "(stereo not drawn)", "inhibition": 4.26}
{"smiles": "O=C(Nc1ccc2c(c1)CCC2)c1cnc(N2CCN(c3ccncc3)CC2)c(Cl)c1", "inhibition": 37}
{"smiles": "COc1ccc2nc3cc(Cl)ccc3c(NCCO)c2c1", "inhibition": 2.4}
